Results: PubChem BioAssay (Tox21)
A number with no mark means an inactive call. Records with an inconclusive call do not appear. A call without a number means that no potency is given here. Active and inactive are the calls of the source. Unless noted, the call rests on the fitted dose curve; in most records, active means well fitted curve in the direction sought with a large enough effect in the repeat runs; inconclusive means weak or mixed curves; inactive means no such curve, though single readings can be large; an effect the other way counts as inactive or inconclusive.

What was measured:
[1] = target: Estrogen receptor beta (Homo sapiens) (UniProt Q92731); experiment: qHTS assay to identify small molecule agonists of the estrogen receptor beta (ER-beta) signaling pathway (AID 1259377; active means well fitted activation curve with a large enough effect in the signal ratio in the repeat runs, not every such curve was filed as active; the % refers to the signal ratio)
Sequence of Estrogen receptor beta (Homo sapiens) (Q92731 whole entry, looked up): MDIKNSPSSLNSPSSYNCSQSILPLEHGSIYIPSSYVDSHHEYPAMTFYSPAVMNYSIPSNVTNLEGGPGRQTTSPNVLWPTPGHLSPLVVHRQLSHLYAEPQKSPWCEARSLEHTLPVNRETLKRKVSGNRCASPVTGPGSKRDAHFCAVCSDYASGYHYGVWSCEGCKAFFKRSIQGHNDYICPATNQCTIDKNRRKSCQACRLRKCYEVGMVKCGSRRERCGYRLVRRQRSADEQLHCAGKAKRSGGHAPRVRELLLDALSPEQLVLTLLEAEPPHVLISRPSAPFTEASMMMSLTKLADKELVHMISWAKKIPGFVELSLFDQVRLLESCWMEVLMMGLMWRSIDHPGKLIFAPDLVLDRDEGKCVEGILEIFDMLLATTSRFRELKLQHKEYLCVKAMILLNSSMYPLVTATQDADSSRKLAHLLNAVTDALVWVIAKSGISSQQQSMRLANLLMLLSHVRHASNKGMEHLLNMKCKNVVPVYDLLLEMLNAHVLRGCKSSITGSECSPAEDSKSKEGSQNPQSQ
Outline: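 Ratiometric beta-lactamase FRET read-out came after 2 h substrate loading at room temperature. It followed 16 h compound treatment at 37C of GripTite HEK293T cells carrying a UAS-bla reporter, plated in 2% charcoal-stripped FBS medium.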

[2] = target: Estrogen receptor beta (Homo sapiens) (UniProt Q92731); experiment: qHTS assay to identify small molecule antagonists of the estrogen receptor beta (ER-beta) signaling pathway (AID 1259378; active means well fitted inhibition curve with a large enough effect in the signal ratio in the repeat runs, not every such curve was filed as active; the % refers to the signal ratio; further: potency means the concentration at half of the fitted maximal effect)
Outline: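 ER-beta-UAS-bla HEK293T (GripTite) cells in 2% charcoal-stripped FBS medium were preincubated 6 hr at 37C, dosed with compound, then stimulated with 1 nM E2 (final) for 16 hr; beta-lactamase reporter read by B/G FRET fluorescence after 2 hr substrate loading.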

[3] = qHTS assay to identify small molecule agonists of the androgen receptor (AR) signaling pathway in the presence of an antagonist - cell viability counter screen (AID 1259379); further: nearly all actives have a fitted effect of over 25% in size; further: potency means the concentration at half of the fitted maximal effect
Outline: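 Fluorescence from CellTiter-Fluor, added after 15 hr and read 1 hr later, gave cell viability. Cells were MDA-kb2 exposed to compounds (15 concentrations) in the presence of 3.0uM nilutamide at 37C, 0% CO2.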

[4] = qHTS assay to identify small molecule agonists of the estrogen receptor beta (ER-beta) signaling pathway - cell viability counter screen (AID 1259380); further: nearly all actives have a fitted effect of over 30% in size; further: potency means the concentration at half of the fitted maximal effect
Outline: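 Same-well viability counter screen. Cells: ER-beta-UAS-bla HEK293T, plated 6 hr before compound, in 2% charcoal-stripped FBS. Compound exposure 16 hr, 37C; viability by CellTiter-Glo luminescence after 30 min at room temperature.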

[5] = target: Androgen receptor (Homo sapiens) (UniProt P10275); experiment: qHTS assay to identify small molecule agonists of the androgen receptor (AR) signaling pathway in the presence of an antagonist (AID 1259381; calls by dose curve; further: nearly all actives have a fitted effect of over 15% in size)
Sequence of Androgen receptor (Homo sapiens) (P10275 whole entry, looked up): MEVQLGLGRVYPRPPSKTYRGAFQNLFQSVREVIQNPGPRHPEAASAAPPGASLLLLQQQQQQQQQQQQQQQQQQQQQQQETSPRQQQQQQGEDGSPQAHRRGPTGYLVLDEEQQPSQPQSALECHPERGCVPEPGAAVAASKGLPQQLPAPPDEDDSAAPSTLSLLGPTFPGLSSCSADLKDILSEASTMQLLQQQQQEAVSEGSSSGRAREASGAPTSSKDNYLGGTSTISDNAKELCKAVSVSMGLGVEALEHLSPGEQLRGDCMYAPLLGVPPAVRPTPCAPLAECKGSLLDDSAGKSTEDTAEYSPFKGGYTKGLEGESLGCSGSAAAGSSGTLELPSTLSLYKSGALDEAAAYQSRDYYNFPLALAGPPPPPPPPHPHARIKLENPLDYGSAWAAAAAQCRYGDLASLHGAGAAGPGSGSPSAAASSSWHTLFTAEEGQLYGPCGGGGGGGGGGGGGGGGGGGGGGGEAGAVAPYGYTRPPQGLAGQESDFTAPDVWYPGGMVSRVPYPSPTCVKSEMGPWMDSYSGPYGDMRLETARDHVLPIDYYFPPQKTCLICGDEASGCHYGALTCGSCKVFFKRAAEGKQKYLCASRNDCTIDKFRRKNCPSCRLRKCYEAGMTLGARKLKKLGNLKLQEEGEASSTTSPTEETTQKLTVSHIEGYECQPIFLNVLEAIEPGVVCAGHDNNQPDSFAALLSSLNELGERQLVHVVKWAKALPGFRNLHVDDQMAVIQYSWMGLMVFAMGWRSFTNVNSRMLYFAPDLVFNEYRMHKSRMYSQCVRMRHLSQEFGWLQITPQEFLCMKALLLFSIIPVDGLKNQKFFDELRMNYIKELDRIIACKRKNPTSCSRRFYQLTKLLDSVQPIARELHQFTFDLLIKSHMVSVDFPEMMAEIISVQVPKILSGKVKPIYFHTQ
Outline: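 Cells are MDA-kb2 (human breast carcinoma, MMTV-luc, AR/GR responsive). Nilutamide is present at 3.0uM final throughout; compounds are added at 15 concentrations and incubated 16hr at 37C before ONE-Glo luminescence detection.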

[6] = qHTS assay to identify small molecule antagonists of the estrogen receptor beta (ER-beta) signaling pathway - cell viability counter screen (AID 1259382); further: nearly all actives have a fitted effect of over 55% in size; further: potency means the concentration at half of the fitted maximal effect
Outline: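 Following a 6 hr plating period, HEK293T cells carrying a UAS-driven beta-lactamase reporter under ER-beta control received compounds and 1nM E2 (final). After 16 hr at 37C and 2 hr substrate loading, CellTiter-Glo luminescence indicated viability.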

[7] = target: Estrogen receptor (Homo sapiens) (UniProt P03372); experiment: qHTS assay to identify small molecule agonists of the estrogen receptor alpha (ER-alpha) signaling pathway in the presence of an antagonist (AID 1259383; calls by dose curve; further: top concentration of the series differs between compounds; nearly all actives have a fitted effect of over 15% in size)
Sequence of Estrogen receptor (Homo sapiens) (P03372 whole entry, looked up): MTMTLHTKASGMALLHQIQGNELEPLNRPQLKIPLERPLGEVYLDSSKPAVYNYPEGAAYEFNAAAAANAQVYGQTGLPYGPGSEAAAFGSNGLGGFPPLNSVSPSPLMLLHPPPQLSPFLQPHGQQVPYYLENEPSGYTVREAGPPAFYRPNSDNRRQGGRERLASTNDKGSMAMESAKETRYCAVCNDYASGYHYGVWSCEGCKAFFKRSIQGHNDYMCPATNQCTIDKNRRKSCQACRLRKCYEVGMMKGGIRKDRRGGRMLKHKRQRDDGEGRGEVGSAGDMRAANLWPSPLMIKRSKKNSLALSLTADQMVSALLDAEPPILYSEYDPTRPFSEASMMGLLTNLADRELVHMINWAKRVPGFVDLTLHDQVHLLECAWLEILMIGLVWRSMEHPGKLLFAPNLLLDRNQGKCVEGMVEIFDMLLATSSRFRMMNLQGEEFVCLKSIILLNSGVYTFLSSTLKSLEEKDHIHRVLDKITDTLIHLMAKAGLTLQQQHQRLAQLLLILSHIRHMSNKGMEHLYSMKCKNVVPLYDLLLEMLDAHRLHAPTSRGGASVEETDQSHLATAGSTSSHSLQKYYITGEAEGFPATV
Outline: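 Cells are hormone-deprived for 5 days (charcoal-stripped FBS, no phenol red), plated for 24hr, spiked with 10.0nM ICI-182,780, then dosed at 15 concentrations. After 22hr at 37C, ONE-Glo luminescence reports ERE-luciferase activity.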

[8] = qHTS assay to identify small molecule agonists or antagonists of the thyroid stimulating hormone receptor (TSHR) signaling pathway - wild type cell line counter screen (AID 1259384; calls by dose curve)
Outline: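 Wild-type HEK293 cells were plated 18 h at 37 C/5% CO2, pin-dosed with compound plus Ro20-1724 medium, held 30 min at room temperature, then given cAMP-d2 and anti-cAMP-cryptate; fluorescence was read after 1 h. Fifteen concentrations, triplicate.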

[9] = target: Thyrotropin receptor (Homo sapiens) (UniProt P16473); experiment: qHTS assay to identify small molecule antagonists of the thyroid stimulating hormone receptor (TSHR) signaling pathway (AID 1259385; calls by dose curve; further: nearly all actives have a fitted effect of over 20% in size; further: potency means the concentration at half of the fitted maximal effect)
Sequence of Thyrotropin receptor (Homo sapiens) (P16473 whole entry, looked up): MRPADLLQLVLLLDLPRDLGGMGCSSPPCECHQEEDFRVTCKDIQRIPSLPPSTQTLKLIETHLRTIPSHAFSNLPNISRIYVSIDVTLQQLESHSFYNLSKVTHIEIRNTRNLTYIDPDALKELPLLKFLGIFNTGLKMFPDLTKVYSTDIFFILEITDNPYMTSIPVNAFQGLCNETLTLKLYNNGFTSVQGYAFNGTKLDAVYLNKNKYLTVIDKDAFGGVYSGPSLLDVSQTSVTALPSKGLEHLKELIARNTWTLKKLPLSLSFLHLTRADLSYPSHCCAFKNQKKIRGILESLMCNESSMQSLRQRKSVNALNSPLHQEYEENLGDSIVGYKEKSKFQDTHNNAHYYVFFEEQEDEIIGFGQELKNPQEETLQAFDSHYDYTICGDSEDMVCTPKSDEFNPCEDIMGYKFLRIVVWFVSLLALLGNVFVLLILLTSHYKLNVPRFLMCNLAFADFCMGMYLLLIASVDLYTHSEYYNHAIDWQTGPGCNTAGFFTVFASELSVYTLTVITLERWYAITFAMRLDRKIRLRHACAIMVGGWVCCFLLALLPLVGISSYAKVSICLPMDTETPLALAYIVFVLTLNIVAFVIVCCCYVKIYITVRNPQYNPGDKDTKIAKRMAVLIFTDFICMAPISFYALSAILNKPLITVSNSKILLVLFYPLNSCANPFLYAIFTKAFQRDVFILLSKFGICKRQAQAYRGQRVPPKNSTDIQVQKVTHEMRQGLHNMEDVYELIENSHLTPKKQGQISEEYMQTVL
Outline: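 TSHR-HEK293 cells were plated and held 18 h at 37C/5% CO2, then given compound plus Ro20-1724 and stimulated with TSH at 1.5 ng/mL final. After 30 min at room temperature, cAMP was detected with cAMP-d2/anti-cAMP-cryptate (1 h) by fluorescence.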

[10] = qHTS assay to identify small molecule agonists of the estrogen receptor alpha (ER-alpha) signaling pathway in the presence of an antagonist - cell viability counter screen (AID 1259386);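 further: series mostly up to about 92 µM; cells exposed to compounds for 22 h at 37 °C before the viability read; nearly all actives have a fitted effect of over 30% in size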
Outline: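 Cells are starved of estrogens for 5 days in charcoal-stripped serum, seeded for 24hr and co-treated with ICI-182,780 (10.0nM final) and test compounds. After 22hr at 37C, viability is read as CellTiter-Fluor fluorescence.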

[11] = target: Progesterone receptor (Homo sapiens) (UniProt P06401); experiment: qHTS assay to identify small molecule agonists of the progesterone receptor (PR) signaling pathway (AID 1346784; calls by dose curve; further: nearly all actives have a fitted effect of over 30% in size)
Sequence of Progesterone receptor (Homo sapiens) (P06401 whole entry, looked up): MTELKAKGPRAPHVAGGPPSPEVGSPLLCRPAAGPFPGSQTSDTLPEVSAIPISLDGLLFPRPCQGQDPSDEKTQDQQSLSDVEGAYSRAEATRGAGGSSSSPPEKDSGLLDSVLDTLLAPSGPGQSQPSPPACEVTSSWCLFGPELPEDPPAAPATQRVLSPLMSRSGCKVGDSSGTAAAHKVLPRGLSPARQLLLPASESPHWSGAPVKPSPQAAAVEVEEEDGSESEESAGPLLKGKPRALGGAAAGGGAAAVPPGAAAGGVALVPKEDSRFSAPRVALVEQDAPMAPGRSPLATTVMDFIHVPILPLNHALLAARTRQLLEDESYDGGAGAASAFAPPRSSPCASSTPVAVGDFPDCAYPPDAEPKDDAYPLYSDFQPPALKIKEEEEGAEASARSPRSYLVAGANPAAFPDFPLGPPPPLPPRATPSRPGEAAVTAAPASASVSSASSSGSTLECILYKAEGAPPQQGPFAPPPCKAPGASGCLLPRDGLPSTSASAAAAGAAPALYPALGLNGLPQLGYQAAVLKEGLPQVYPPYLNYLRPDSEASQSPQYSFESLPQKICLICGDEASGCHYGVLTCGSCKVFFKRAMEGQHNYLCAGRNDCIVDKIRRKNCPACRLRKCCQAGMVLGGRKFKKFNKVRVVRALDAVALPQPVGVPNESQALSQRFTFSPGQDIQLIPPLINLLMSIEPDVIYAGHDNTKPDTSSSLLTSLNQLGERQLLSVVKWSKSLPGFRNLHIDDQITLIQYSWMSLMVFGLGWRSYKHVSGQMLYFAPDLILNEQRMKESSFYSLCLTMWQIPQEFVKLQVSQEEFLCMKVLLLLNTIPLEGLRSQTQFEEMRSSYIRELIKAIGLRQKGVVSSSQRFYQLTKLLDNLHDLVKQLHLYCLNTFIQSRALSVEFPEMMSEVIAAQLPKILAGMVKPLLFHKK
Outline: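 Agonist qHTS: compounds pinned onto 3,000 PR-UAS-bla HEK 293T cells per well in charcoal-stripped serum medium, 16hr at 37C, then beta-lactamase activity measured by LiveBLAzer FRET fluorescence after 2 hours at room temperature.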

[12] = target: Progesterone receptor (Homo sapiens) (UniProt P06401); experiment: qHTS assay to identify small molecule antagonists of the progesterone receptor (PR) signaling pathway (AID 1346795; active means well fitted inhibition curve with a large enough effect in the signal ratio in the repeat runs, not every such curve was filed as active; the % refers to the signal ratio)
Outline: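 Antagonist mode with agonist R5020 at 1 nM final and 16 hr incubation at 37C. Reporter was beta-lactamase driven by UAS in HEK293T (PR-UAS-bla), 2% charcoal-stripped serum; signal from LiveBLAzer FRET substrate, 2 hr at room temperature.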

[13] = qHTS assay to identify small molecule antagonists of the progesterone receptor (PR) signaling pathway - cell viability counter screen (AID 1346798); further: series mostly up to about 92 µM; nearly all actives have a fitted effect of over 50% in size
Outline: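 Cytotoxicity read as CellTiter-Glo luminescence (30 min, room temperature) in the same wells as the beta-lactamase readout. HEK293T PR-UAS-bla cells in charcoal-stripped 2% FBS received compound and R5020, then 16 h at 37C, 5% CO2.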

[14] = qHTS assay to identify small molecule agonists of the progesterone receptor (PR) signaling pathway - cell viability counter screen (AID 1346799; calls by dose curve; further: nearly all actives have a fitted effect of over 45% in size; further: potency means the concentration at half of the fitted maximal effect)
Outline: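 Cytotoxicity measured by CellTiter-Glo luminescence (30 min, RT) in the same wells as the PR beta-lactamase agonist read. Those HEK293T cells had 16 h compound treatment at 37 C in 2% charcoal-stripped FBS medium.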

[15] = qHTS assay to identify small molecule antagonists of the TGF-beta/Smad signaling pathway - cell viability counter screen (AID 1346824); further: nearly all actives have a fitted effect of over 50% in size
Outline: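 SBE-bla HEK 293T cells were plated overnight at 37 C, then given compounds in DMSO plus TGF-beta1 (added as 0.25 ng/mL solution) for 5 hr. After the bla read, CellTiter-Glo was added to the same wells and luminescence read after 30 min at room temperature.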

[16] = qHTS assay to identify small molecule agonists of the TGF-beta/Smad signaling pathway - cell viability counter screen (AID 1346829); further: top concentration of the series differs between compounds; nearly all actives have a fitted effect of over 45% in size
Outline: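 Luminescence from CellTiter-Glo, read after a 30 min room-temperature incubation, gives cell viability of SBE-bla HEK 293T cells treated 5 hr with compounds at 37 C.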

[17] = qHTS assay to identify small molecule agonists of the TGF-beta/Smad signaling pathway (AID 1346859; active means well fitted activation curve with a large enough effect in the signal ratio in the repeat runs, not every such curve was filed as active; the % refers to the signal ratio; further: series mostly up to about 77 µM)
Outline: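 Fluorescence (ex 405 nm; em 460 and 530 nm) was read 2 h after LiveBLAzer FRET substrate at RT. The preceding compound treatment of overnight-plated SBE-bla HEK293T cells lasted 5 h at 37 C.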

[18] = target: Thyrotropin-releasing hormone receptor (Homo sapiens) (UniProt P34981); experiment: qHTS assay to identify small molecule antagonists of the thyrotropin-releasing hormone receptor (TRHR) signaling pathway (AID 1346877; active means well fitted inhibition curve with a large enough effect in the repeat runs, not every such curve was filed as active; further: series mostly up to about 51 µM)
Sequence of Thyrotropin-releasing hormone receptor (Homo sapiens) (P34981 whole entry, looked up): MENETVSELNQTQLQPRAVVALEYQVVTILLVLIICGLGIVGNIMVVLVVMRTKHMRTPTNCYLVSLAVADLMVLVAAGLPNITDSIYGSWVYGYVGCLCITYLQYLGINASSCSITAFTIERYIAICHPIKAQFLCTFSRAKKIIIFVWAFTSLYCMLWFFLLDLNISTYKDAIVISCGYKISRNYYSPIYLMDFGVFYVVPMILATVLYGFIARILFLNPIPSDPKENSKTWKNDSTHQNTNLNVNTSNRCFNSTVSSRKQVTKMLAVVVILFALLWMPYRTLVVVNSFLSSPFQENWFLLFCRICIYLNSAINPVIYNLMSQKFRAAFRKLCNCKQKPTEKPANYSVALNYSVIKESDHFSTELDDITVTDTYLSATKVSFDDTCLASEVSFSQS
Outline: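 Cells (TRHR-HEK293) are plated and kept 18 h at 37 °C/5% CO2. A calcium-sensitive dye is added for 2 h, compound follows for 5 min at room temperature, and TRH is then given at 1 nM final.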

[19] = target: Thyrotropin-releasing hormone receptor (Homo sapiens) (UniProt P34981); experiment: qHTS assay to identify small molecule agonists of the thyrotropin-releasing hormone receptor (TRHR) signaling pathway (AID 1346891; calls by dose curve; further: series mostly up to about 58 µM)
Outline: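 Agonist-mode intracellular calcium readout: kinetic fluorescence over 3 min at 1 s intervals after compound addition to TRHR-HEK293 cells (18 h seeded, 2 h dye-loaded at 37 C). Fifteen concentrations, triplicates.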

[20] = Human pregnane X receptor (PXR) small molecule agonists, qHTS cell viability counter screen (AID 1346977); further: nearly all actives have a fitted effect of over 50% in size
Outline: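 Same-well viability read: CellTiter-Fluor added after 23 hr compound exposure, fluorescence measured 1 hr later. Cells were PXR-Luc HepG2 seeded at 2,000/well in 5% charcoal-stripped FBS medium, rested 5 hr before dosing at 37 C.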

SMILES | Potency [1] | Potency [2] | Potency [3] | Potency [4] | Potency [5] | Potency [6] | Potency [7] | outcome [8] | Potency [9] | Potency [10] | outcome [11] | Potency [12] | Potency [13] | Potency [14] | Potency [15] | Potency [16] | Potency [17] | Potency [18] | Potency [19] | Potency [20]
CCCCCCS | inactive | inactive | inactive | inactive | inactive | inactive | inactive | inactive | inactive | inactive | inactive | inactive | inactive | inactive | inactive | inactive | inactive | inactive | inactive | inactive
COc1ccccc1OCCNCC(O)COc1cccc2[nH]c3ccccc3c12 (configuration not stated) | inactive | 7.5 µM (active) | 29.8 µM (active) | 9.44 µM (active) | inactive | 11.9 µM (active) | inactive | inactive | 33.5 µM (active) |  |  |  |  | 15 µM (active) | inactive | inactive | inactive | inactive | inactive | 
COc1nccnc1CC(C)C | inactive | inactive | inactive | inactive | inactive | inactive | inactive | inactive | inactive | inactive |  |  | inactive | inactive | inactive | inactive | inactive | inactive | inactive | 
